# Data published in PubChem BioAssay AID1376 (SRMLSC, 2008).
# Hit rate of the full screen: of about 220,000 compounds, about 530 (0.24%) were called active. For the sample, actives were picked, then their nearest neighbours and some compounds at random. Entries with a potency or affinity are not part of this list. Values without a mark were called inactive. Cut-off read from the data, not from the text of the source: active = inhibition above about 13%; inconclusive = no clear call, values can overlap the other calls; inactive = below that.
# Target: Bifunctional protein GlmU (Mycobacterium tuberculosis (strain ATCC 25618 / H37Rv)) (UniProt P9WMN3)
# Assay: inhibition of mycobacterial GlmU enzyme – biochemical, glucosamine-1-phosphate acetyltransferase (AID 1376);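 note: 0% = complete reaction with vehicle and 100% = reaction without substrate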
# Settings: M. tuberculosis GlmU acetyltransferase enzyme assay; stronger effect = higher value;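 tested at 30 µM in the primary screen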
# Sequence of Bifunctional protein GlmU (Mycobacterium tuberculosis (strain ATCC 25618 / H37Rv)) (P9WMN3 whole entry, looked up): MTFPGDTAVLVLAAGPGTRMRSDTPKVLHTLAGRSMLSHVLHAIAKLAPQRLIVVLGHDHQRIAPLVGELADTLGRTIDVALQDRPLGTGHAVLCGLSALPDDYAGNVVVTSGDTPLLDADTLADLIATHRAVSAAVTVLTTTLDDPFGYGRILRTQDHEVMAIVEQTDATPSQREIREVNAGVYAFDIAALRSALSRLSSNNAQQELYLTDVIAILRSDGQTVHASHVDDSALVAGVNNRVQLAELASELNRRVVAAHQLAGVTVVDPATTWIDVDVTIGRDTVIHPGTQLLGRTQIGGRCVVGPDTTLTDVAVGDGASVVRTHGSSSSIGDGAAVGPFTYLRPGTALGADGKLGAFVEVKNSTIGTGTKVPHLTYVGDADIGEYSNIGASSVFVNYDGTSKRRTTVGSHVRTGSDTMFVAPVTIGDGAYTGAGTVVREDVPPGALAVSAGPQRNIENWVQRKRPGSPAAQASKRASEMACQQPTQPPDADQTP
row,SMILES,inhibition
1,Cc1ccc(N2C(=O)c3ccccc3C2C(=O)c2ccc(O)cc2O)cc1 (stereo not given),13.2% (active)
2,CCOc1ccccc1Cn1c(=O)sc2ccccc21,-0.39%
3,O=C1C(=Cc2ccco2)C(=O)c2ccccc21,8.37%
4,COc1ccc(-c2c3c(=O)n(C)c(=O)n(C)c3cn2-c2cccc(OC)c2)cc1,14% (active)
5,O=C1Cn2c(nc3ccccc32)N1c1cccc(C(F)(F)F)c1,0.84%
6,Cc1cc(O)c2c(c1)C(=O)c1cc(O)cc(O)c1C2=O,-2.62%
7,CCCCNC(=O)Nc1nc2ccccc2s1,5.87%
8,O=C(c1cc2cc(Cl)cc(Cl)c2oc1=O)N1CCOCC1,-1.07%
9,COc1ccc(C(=O)NC(Oc2ccccc2)C(Cl)(Cl)Cl)cc1 (stereo not given),46.8% (active)
10,CCn1c(CSc2nc3ccccc3s2)nnc1SCC(=O)c1ccc(O)c(O)c1,5.09%
11,Cc1cccc(CN2C(=O)c3ccccc3Sc3ccc(C(=O)O)cc32)c1,14.3% (active)
12,O=C(N/N=C/C=C/c1ccc(Br)cc1)C(O)c1ccccc1 (stereo not given),-4.11%
13,CCC(Oc1ccccc1)C(=O)NCc1ccc(S(N)(=O)=O)cc1 (stereo not given),1.79%
14,CC(=O)Nc1ccc(S(=O)(=O)Nc2nc3ccc(C)cc3s2)cc1,13.2% (active)
15,COC(=O)CCN(C(=O)c1ccc([N+](=O)[O-])cc1)c1ccccn1,13.6% (active)
16,O=C1C(Cl)=C(Nc2ccc(F)cc2)C(=O)N1CCc1ccccc1,-4.15%
17,O=[N+]([O-])c1ccc(N2CCNCC2)cc1Sc1nc2ccccc2[nH]1,-3.78%
18,COC(C/C=C\[C@H](O)COCc1ccccc1)OC,6.23%
19,CN1CCN(C(=S)NC(=O)c2ccc(Br)cc2)CC1,-2.25%
20,COC(C(=O)NCc1ccc(C)cc1)c1ccccc1 (stereo not given),-0.55%
21,Cc1ccc(C(=O)N/N=C\c2ccc(-c3ccc(Cl)c(Cl)c3)o2)cn1,-1.63%
22,CCCCNC(=O)CNC(=S)N(Cc1ccccc1)Cc1cccs1,4.12%

row,SMILES,inhibition
1,O=C(/C=C/c1ccco1)c1ccc(NC(=O)C23CC4CC(CC(C4)C2)C3)cc1,-0.76%
2,N#Cc1nc(Cc2cccc3ccccc23)oc1N1CCC(C(N)=O)CC1,1.98%
3,CCOC(=O)C1(Cc2ccc(Cl)cc2)CCN(C(=O)C2CCCO2)CC1 (stereo not given),1.7%
4,O=C(O)Cn1nc(-c2ccccc2)oc1=O,12.9% (active)
5,CCC(=O)Nc1c(C)cc(C)cc1Cl,2.67%
6,CC(=O)NC1(C(F)(F)F)C(=O)Nc2c1c(=O)[nH]c(=O)n2CCc1ccccc1 (stereo not given),1.88%
7,COCCn1c(Cc2ccccc2)nnc1SCC(=O)Nc1ccccc1,2.41%
8,CCOc1nc2c(c(=O)n(C)c(=O)n2C)n1Cc1ccccc1Cl,1.39%
9,O=C(Nc1ccc2nc(-c3ccco3)c(-c3ccco3)nc2c1)N1CCCCCC1,14.8% (active)
10,N#CCC(=O)N/N=C/c1cccc(Oc2ccccc2)c1,5.36%
11,CC1(C)NC(=O)N(CCOCCOc2c(Cl)cc(Cl)cc2Cl)C1=O,2.47%
12,OC(CNCc1ccc2c(c1)OCO2)COc1ccc(F)cc1 (stereo not given),-6.96%
13,NC(=S)n1[nH]c(-c2ccc([N+](=O)[O-])cc2)c(N=Nc2ccccc2[N+](=O)[O-])c1=O,-2.18%
14,NC(=O)NNC(=S)Nc1cccc2ccccc12,4.54%
15,CC(CO)Nc1nc(SCc2ccccc2)nc2sc3c(c12)CCC3 (stereo not given),-17.2%
16,Cc1ccccc1C(=O)NNC(=O)CSc1nnc(-c2ccncc2)n1-c1ccccc1,-3.22%
17,O=C(NNC(=S)NC(=O)c1cccnc1)c1ccc(Cl)cc1,-3.46%
18,CC(=O)Nc1ccc(S(=O)(=O)N(C)c2ccccc2)cc1,-1.32%
19,COc1ccc(OCc2nnc(SCC(=O)NNC(=O)c3ccc(C)cc3)n2C)cc1,0.34%
20,CCOc1cc2c(C#N)c(N3CCCC3)nc(N)c2c(N)n1,4.64%
21,CC(C(=O)Nc1ccc(S(=O)(=O)N2CCCCC2)cc1)N1CCN(c2ccccn2)CC1 (stereo not given),0.72%
22,CCc1nc2ccccc2[nH]1,-1.65%

row,SMILES,inhibition
1,CCc1nnc2n1N=C(c1ccc([N+](=O)[O-])cc1)CS2,-0.05%
2,Oc1ccc(O)c(Cc2nc3ccccc3[nH]2)c1,14.4% (active)
3,COc1ccc(OC)c(-c2c3cc(O)c(=O)cc-3oc3cc(O)c(O)cc23)c1,14.7% (active)
4,CCN(C(=O)CN1CCN(S(=O)(=O)c2ccccc2C(F)(F)F)CC1)c1c(N)n(Cc2ccccc2)c(=O)[nH]c1=O,-6.69%
5,COc1ccc2c(c1)c(C(=O)CN1CCC3(CC1)OCCO3)c(C)n2Cc1ccccc1,-7.53%
6,N#CC12CNCC1CN=N2 (stereo not given),15.5% (active)
7,CCN(CC)CCN(Cc1cc2cc3c(cc2[nH]c1=O)OCCO3)C(=O)NC1CCCCC1,4.4%
8,Cc1ccc(NC(=O)Cn2nnc3ccccc32)cc1,-1.28%
9,CC(=O)Nc1ccc2ccccc2c1,1.2%
10,CC1Cc2ccccc2N1C(=O)C1CCCN(S(=O)(=O)c2cccc3cccnc23)C1 (stereo not given),-0.65%
11,Cn1cccc1CC(=O)N/N=C/c1cccc([N+](=O)[O-])c1,-5.88%
12,COCCNc1nc(SCc2ccccc2)nc2sc3c(c12)CCC3,-0.26%
13,CCOC(=O)c1c(C)[nH]c(C(=O)CSc2nc3ccccc3o2)c1C,-3.5%
14,COc1cc(O)c(C(CCN2CCCC2)c2cc(OC)c(OC)c(OC)c2)c(OC)c1 (stereo not given),1.11%
15,CCOc1cc(S(=O)(=O)NCCc2ccccc2C)c(OCC)cc1-n1cnnn1,1.72%
16,Nc1c(C(=O)Nc2ccccc2)sc2nc3c(c(-c4ccco4)c12)CCC3,-1.21%
17,O=C(NC(Oc1ccccc1)C(Cl)(Cl)Cl)c1ccccc1 (stereo not given),2.49%
18,Cc1ccccc1/C=C1\SC(=S)N(/N=C/c2cc([N+](=O)[O-])ccc2O)C1=O,-0.74%
19,COc1ccc(-c2ccc(-c3noc(-c4ccccc4)n3)c(OC)n2)cc1,6.47%
20,COc1ccc(/C=N/NC(=O)c2ccc(CN3C(=O)c4cccc5cccc3c45)cc2)cc1O,-5.54%
21,O=C(c1ccccc1)c1ccccc1C(=O)N1CCCC1,13.3% (active)
